# Screens deposited in PubChem BioAssay by National Center for Advancing Translational Sciences (NCATS).
# Rab9 promoter act: qHTS Assay for Rab9 Promoter Activators; Potency, µM (highest dose often 9.22 µM), inactives show at the highest dose activation, negative = inhibition, actives largely listed as activators; actives 2.8% (n = 320,000); Huh7 Rab9 promoter-luciferase reporter, luminescence, 24 h; note: % of control where 0% means no effect; nearly all actives have a fitted effect of over 60% in size
#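 Huh7 cells stably carrying a Rab9 promoter-luciferase reporter, 1500 cells per well in OP-MEM I with 10% FBS, treated with compound 24 hours at 37C. Luciferase activity read by luminescence after 10 minutes with Amplite reagent.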
# SMN2 splice enh: qHTS Assay for Enhancers of SMN2 Splice Variant Expression. HEK293 SMN2-luciferase splicing reporter, luminescence, 30-36 h. Potency, µM (series often up to 46.1 µM), without a hit: at the top dose activity change, positive = activation, hits mostly activators. actives 2.8% (n = 210,000); note: % of control where 0% means no effect; nearly all actives have a fitted effect of over 55% in size
#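 HEK293 cells carry an SMN2 […]–luciferase reporter in which exon 7 inclusion puts luciferase in frame. Cells were plated 10-12 h before compound addition, then incubated 30-36 h at 37C. ONE-Glo luminescence was read; sodium butyrate at 4.5 mM final served as control.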
# ELG1 genotoxic: qHTS screen for small molecules that induce genotoxicity in human embryonic kidney (HEK293T) cells expressing luciferase-tagged ELG1; HEK293T ELG1-luciferase reporter, luminescence, 16 h; Potency, µM (top dose mostly 46 µM), inactives show at the top dose activity change, positive = activation, most hits filed as activators; actives 1.3% (n = 330,000); AID 504466, 2011; note: % of control where 0% means no effect; nearly all actives have a fitted effect of over 60% in size
#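 Step 1: seed 2,000 HEK293T ELG1-luciferase cells per well. Step 2: add compound or DMSO, incubate 16 hr at 37 °C. Step 3: ONE-Glo, 30 min at room temperature, read luminescence.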
# ELG1 DNA repair: qHTS screen for small molecules that inhibit ELG1-dependent DNA repair in human embryonic kidney (HEK293T) cells expressing luciferase-tagged ELG1 | HEK293T ELG1-luciferase reporter, luminescence, 16 h; DNA damage induced by 5-fluorouridine | Potency, µM (highest dose often 46.1 µM), without a hit: at the highest dose activity change, negative = inhibition, actives largely listed as inhibitors | AID 504467, 2011 | actives 2.3% (n = 330,000); note: % is set by controls: 0 for no effect and ±100 for the full control effect; nearly all actives have a fitted effect of over 55% in size
#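 Quantitative HTS, concentration-response format. 2,000 cells/well co-treated with 5-fluorouridine and compound, 16 hr in 5% CO2 at 37 °C; ONE-Glo luminescence read after 30 min.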
# FLuc modulator: qHTS profiling assay for firefly luciferase inhibitor/activator using purifed enzyme and Km concentrations of substrates (counterscreen for miR-21 project). Luciferin 4-monooxygenase (Photinus pyralis), P08659. purified FLuc, Km substrates, luminescence inhibition. Potency, µM (titrated, usually from 57.5 µM), without a hit: top-dose activity change, negative = inhibition, most hits filed as inhibitors. actives 6.9% (n = 360,000);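 note: plate controls were vehicle for no effect and reference inhibitor for full effect; nearly all actives have a fitted effect of over 55% in size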
# Target sequence (P08659 whole entry, looked up): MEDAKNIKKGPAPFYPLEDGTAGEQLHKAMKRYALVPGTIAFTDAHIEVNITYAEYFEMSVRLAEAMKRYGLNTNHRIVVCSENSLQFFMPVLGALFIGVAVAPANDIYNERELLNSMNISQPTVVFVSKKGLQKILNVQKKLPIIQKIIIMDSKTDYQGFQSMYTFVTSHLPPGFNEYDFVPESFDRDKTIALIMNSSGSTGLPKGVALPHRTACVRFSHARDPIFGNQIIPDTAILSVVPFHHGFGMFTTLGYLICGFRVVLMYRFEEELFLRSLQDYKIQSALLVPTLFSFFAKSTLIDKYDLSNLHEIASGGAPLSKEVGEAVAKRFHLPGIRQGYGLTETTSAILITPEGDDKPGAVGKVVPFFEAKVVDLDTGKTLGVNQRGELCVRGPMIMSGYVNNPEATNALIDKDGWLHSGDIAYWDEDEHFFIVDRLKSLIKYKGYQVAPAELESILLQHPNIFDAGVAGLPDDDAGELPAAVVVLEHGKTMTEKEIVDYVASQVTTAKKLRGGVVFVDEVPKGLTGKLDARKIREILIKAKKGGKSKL
#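 Biochemical qHTS of compounds, final roughly 60 µM downward over six points, against 10 nM purified firefly luciferase using Km concentrations of substrates (10 uM D-luciferin, 10 uM ATP) in Tris acetate pH 7.5 buffer; luminescence output.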
# NPC1 prom act: qHTS Assay for NPC1 Promoter Activators. Huh7 NPC1 promoter luciferase reporter, 24 h. Potency, µM (titrated, usually from 9.22 µM), without a hit: at the highest dose activation, actives largely listed as activators. actives 2.4% (n = 320,000). AID 485313, 2010; note: % of control where 0% means no effect; nearly all actives have a fitted effect of over 60% in size
#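 Luminescence read-out of NPC1 promoter-driven luciferase in stably transfected Huh7 cells; compounds delivered in DMSO and left 24 h at 37C, 5% CO2, qHTS titration format.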
# The depositor's hits bear a star; ? = inconclusive; . = not tested or not shown; [ ] = remark or other dose. An excerpt weighted towards active compounds, which were near 9.2% of everything screened. Calls come from the whole dose curve; as a rule, active = well fitted curve in the direction sought with a large enough effect; inconclusive = small, poorly fitted or top-dose-only effect, or another doubt; inactive = no such curve, though single readings can be large; an effect the other way counts as inactive or inconclusive. Potency is the fitted concentration of half-maximal effect.
SMILES,Rab9 promoter act,SMN2 splice enh,ELG1 genotoxic,ELG1 DNA repair,FLuc modulator,NPC1 prom act
N/C(=N\OC(=O)c1cccc(Br)c1)c1ccccc1,2%,?,?,?,0.85µM*,19%
COc1cccc(-c2nc(=S)c3c(o2)CCCC3)c1,?,?,?,?,3µM*,3%
COc1ccc(OC(=O)/C=C/c2ccc([N+](=O)[O-])cc2)cc1,-10%[1.84 µM],.,-1%,-2%,7%,2%
CCC(=O)Oc1ccc(-c2nc(-c3cccnc3)no2)cc1,4.5µM*,?,?,?,3.4µM*,4µM*
COc1ccc2oc(C)c(C(=O)c3ccc(C)cc3)c2c1,4%,.,0%,28%,17µM*,10%
O=C(COc1ccccc1Cl)Nc1nc2c(s1)CCCC2,.,.,.,.,21µM*,.
CS(=O)(=O)N1CCc2cc(-c3csc(NC(=O)Cc4cccs4)n3)ccc21,-18%,.,-22%,5.8µM*,?,-20%
N/C(=N\OC(=O)c1cc(-c2ccccc2)nc2ccccc12)c1ccccn1,14%,.,-8%,18µM*,9.5µM*,10%
CC(=O)c1ccc(NC(=O)c2ccc(C)c(Br)c2)cc1,0.79µM*,11µM*,?,?,6µM*,2.5µM*
COc1nc(-c2ccccc2)ccc1-c1noc(-c2ccco2)n1,4µM*,13µM*,21µM*,?,8.5µM*,?
COc1ccc(Cl)cc1NC(=O)c1ccco1,9%,21%,-1%,5%,3%,16%
CCOc1cc(CNc2ccc(N3CCCC3)cc2)cc(Cl)c1OC,20%,-3%,10%,?,27µM*,13%
Cc1ccc(/C=C/C(=O)Nc2cccc3cccnc23)o1,7%,7%,1%,?,17µM*,-2%
COC(=O)c1cccc(NC(=O)/C=C/c2ccc3c(c2)OCO3)c1,2.5µM*,-94%,-8%,?,1.3µM*,2.8µM*
CC(=O)Cn1ncc(N(C)Cc2ccccc2)c(Cl)c1=O,?,.,?,?,17µM*,?
CCOC(=O)Cc1csc(NC(=O)c2cccs2)n1,20%,-4%,?,?,19µM*,17%
Clc1ccc(NCc2nc3ccccc3n2CCOc2ccccc2)cc1,.,-30%,.,.,?,.
COc1ccc(C(=O)/C=C/c2cccs2)c(OC(=O)c2cccc([N+](=O)[O-])c2)c1,?,?,8%,?,4.8µM*,27%
CC(=O)c1ccc(OCC(=O)Nc2ccc3nc(C)sc3c2)cc1,2%,5%,0%,4%,-12%,-9%
O=C1C=CC(=O)N1c1ccc(OC(F)F)cc1,-28%,-3%,-6%,21µM*,?,-20%
CCOc1ccc(C(=O)NCC2OCCc3ccccc32)cc1 (stereo not drawn),13%,24%,4%,?,17µM*,8%
O=C(Cc1ccccc1)Nc1ccc2c(c1)C(=O)N(CC1CCCO1)C2=O (stereo not drawn),6%,3%,0%,8%,?,-3%
O=C(NCCn1cc(SCC(=O)N2CCOCC2)c2ccccc21)c1ccccc1,17%,-2%,-3%,7%,-12%,14%
Cn1ccc(C(=O)Nc2ccc(Br)cc2Br)n1,3.2µM*,5µM*,4.6µM*,?,3µM*,3.5µM*
CCCc1cc(=O)n2[nH]c(NCc3c(Cl)cccc3Cl)nc2n1,5%,18%,0%,-14%,-3%,0%
SMILES,Rab9 promoter act,SMN2 splice enh,ELG1 genotoxic,ELG1 DNA repair,FLuc modulator,NPC1 prom act
O=C(COc1cccc2cccnc12)N/N=C/c1ccccc1O,-7%,.,1%,8.2µM*,-10%,-2%
Cc1ccc(C(=O)COC(=O)c2cc(=O)[nH]c3ccccc23)cc1,3%,?,?,25%,?,6%
CCN(CC)CCN(C(=O)c1ccc2c(c1)OCCO2)c1nc2cc3c(cc2s1)OCO3,3%,.,-9%,-1%,-1%,-4%
O=C(/C=C/c1cc([N+](=O)[O-])ccc1OC(F)F)NCc1ccc(Cl)cc1,1%,-14%,-5%,-20%,0%,0%
Cc1c(C(=O)OCc2nnc(-c3ccccc3)o2)oc2ccccc12,.,.,0%,-6%,.,.
Cc1ccc(-n2c(=O)c3sccc3n(Cc3cc(=O)n4cc(Cl)ccc4n3)c2=O)cc1F,-2%,35µM*,2%,12%,1%,-1%
CC(C)C(=O)Nc1ccc(NC(=O)c2ccc([N+](=O)[O-])cc2Cl)cc1,-2%,-12%,0%,-15%,2%,-4%
CC(C)(C)C(=O)Nc1cccc(-c2cc(-c3c(Cl)cccc3Cl)no2)c1,-13%,.,-1%,8.2µM*,-3%,1%
Cc1cc(S(=O)(=O)N(Cc2ccc(F)cc2)CC2CCCO2)ccc1-n1cnnn1 (stereo not drawn),-3%,-32%,-4%,-4%,-15%,-2%
Cc1cc(O)c(C=Nc2ccc(N3CCOCC3)cc2)c(C)c1Cl,5%,.,-1%,-5%,4.8µM*,0%
CC(=O)Nc1cccc(/C(C)=N/Nc2nc3ccccc3s2)c1,?,11µM*,?,?,11µM*,2%
COc1ccc(/C=N/NC(=S)Nc2cccc(C(=O)O)c2)cc1,1.8µM*,13µM*,-6%,?,1.7µM*,2µM*
Cc1ccccc1S(=O)(=O)Cc1ccc(C(=O)NC2CCCCC2)o1,-1%,-24%,-4%,1%,1%,-2%
O=[N+]([O-])c1ccc(/C=C/c2ccc3ccccc3n2)cc1,0.56µM*,2.2µM*,-9%,?,0.6µM*,?
Cc1cccc(-n2nnc(C(=O)NCc3ccc4c(c3)OCO4)c2N)c1,7%,6%,-3%,-8%,2%,7%
Nc1ccccc1NC(=O)c1ccccc1N,17%,-3%,1%,26%,-23%,11%
Cc1ccc(C2C=C(c3ccccc3)Nc3nc(NS(C)(=O)=O)nn32)cc1 (stereo not drawn),.,12%,.,.,?,.
Cc1cc(C(=O)Nc2ccccc2)c(C)o1,-2%,-16%,?,?,?,-3%
CCN1C(=O)[C@H]2[C@H]3CN=C(SCc4ccc(C(=O)OC)cc4)N3[C@@](C)(C(=O)OC)[C@H]2C1=O,.,.,5%,1%,.,.
